Rango-impB inh: inhibitors of Rango-importin beta complex formation | AID 540263 | Potency, µM (highest dose often 92.2 µM), for the others: at the highest dose inhibition of complex formation | Rango CFP/YFP FRET sensor + importin beta, 45 min | 340,000 tested, 0.031% active; calls by dose curve;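 also: potency is read from the fitted curve at half-maximal effect; 0% = DMSO wells and 100% = buffer wells lacking importin beta; nearly all actives have a fitted effect of over 15% in size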
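Inhibition scored from the CFP 486 nm/YFP 530 nm FRET ratio 45 min after adding 0.125 microM importin beta to 50 nM Rango biosensor preincubated 5 min with compound (room temperature, PBS with DTT, Tween-20, BSA). No-importin wells as positive control.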
KAT2A inh: GCN5L2 (KAT2A) acetyltransferase inhibition. Q92830. GCN5L2 HAT assay, ThioGlo1 CoA-SH fluorescence. Potency, µM (highest dose often 58.9 µM), inactives show top-dose activity change, negative = inhibition, usual class: inhibitors. 390,000 tested, 0.21% active. AID 504327; also: potency is read from the fitted curve at half-maximal effect; % is scaled to controls: 0 for no effect and ±100 for the full control effect
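Free CoA generated was detected with ThioGlo1 (50uM) fluorescence at Ex340nm/Em540nm, read immediately and after 20 min at room temperature. Enzyme, 20 nM in HEPES pH 7.5 buffer, saw compounds 15 min before adding 75uM H3(1-25) peptide and 70uM acetyl-CoA.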
VDR inh: vitamin D3 receptor (human) inhibition. P11473. VDR-SRC2-3 peptide fluorescence polarization, 2 h. Potency, µM, without a hit: max response, negative = inhibition, usual class: inhibitors. 400,000 tested, 0.93% active. AID 504847; also: potency is read from the fitted curve at half-maximal effect; % is scaled to controls: 0 for no effect and ±100 for the full control effect
Target sequence (P11473 whole entry, looked up): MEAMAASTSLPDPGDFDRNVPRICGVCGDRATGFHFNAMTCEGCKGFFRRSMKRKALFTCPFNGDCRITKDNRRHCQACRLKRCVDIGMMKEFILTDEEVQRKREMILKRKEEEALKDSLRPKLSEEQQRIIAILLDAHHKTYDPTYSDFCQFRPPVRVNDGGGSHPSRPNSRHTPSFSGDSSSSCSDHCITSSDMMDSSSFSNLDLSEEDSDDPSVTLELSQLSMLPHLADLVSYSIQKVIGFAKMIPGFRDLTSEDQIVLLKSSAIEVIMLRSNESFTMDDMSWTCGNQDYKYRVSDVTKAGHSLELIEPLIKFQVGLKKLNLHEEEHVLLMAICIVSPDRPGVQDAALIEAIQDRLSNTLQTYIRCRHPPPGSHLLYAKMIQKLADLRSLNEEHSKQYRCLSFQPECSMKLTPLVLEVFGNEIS
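Signal is fluorescence polarization, reporting how far test compounds block the interaction of VDR with the SRC2-3 coregulator peptide after a 2 h room-temperature incubation.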
Rango release inh: prevents RanGTP from dissociating the Rango-importin beta complex. O95149+P62826. Biochemical FRET Rango-importin beta, RanGTP-induced dissociation. Potency, µM (series often up to 46.1 µM), for the others: at the top dose activity change, negative = inhibition. 340,000 tested, 0.071% active. AID 540253; calls by dose curve; also: potency is read from the fitted curve at half-maximal effect; % of control where 0% means no effect; nearly all actives have a fitted effect of over 45% in size
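Rango FRET biosensor (snurportin-1 IBB flanked by N-terminal EYFP and C-terminal CFP10) at 0.1 uM, with 0.25 uM importin beta in PBS, 1mM DTT, 0.02% Tween-20, 0.1% BSA. 0.6 uM Ran, 2mM GTP and 0.2 uM RCC1 were then added for 45 min at room temperature. Inhibition read as loss of FRET rise.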
PLK1 PBD block: inhibitors of human PLK1 polo-box domain binding | 360,000 tested, 2.8% active | Plk1 PBD binding of FITC phosphopeptide, fluorescence polarization | Potency, µM, for inactives: max response, negative = inhibition, hits mostly inhibitors | AID 720504 | P53350; also: potency is read from the fitted curve at half-maximal effect; series mostly up to about 57 µM; % is scaled to controls: 0 for no effect and ±100 for the full control effect; nearly all actives have a fitted effect of over 65% in size
PI5P4K alpha inh: blocks human PI5P4K alpha kinase activity; 330,000 tested, 1.2% active; max response, %; AID 652105; P48426; PI5P4Kalpha enzyme, ADP-Glo luminescence, 60 min; hits give low values; active = max response of -50% or lower; inconclusive = between -30% and -50%; inactive = -30% or higher; also: value at the top dose of about 77 µM; % is scaled to controls: 0 for no effect and ±100 for the full control effect
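Human PI5P4Kalpha with substrate in 0.038 M HEPES pH 7.4, 0.28 mM EGTA, 0.1% CHAPS, 5% DMSO; reaction started with 5 microM ATP (final), 60 min at room temperature. ADP formed read by ADP-Glo luminescence.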
Starred values were filed as active, the others as inactive; ! = a repeat was not active. This is a sample that favours compounds with a hit; in the whole collection about 3.6% have one here. Unless noted, calls follow the shape of the dose curve; as a rule, active = well fitted curve in the direction sought with a large enough effect; inconclusive = small, poorly fitted or top-dose-only effect, or another doubt; inactive = no such curve, though single readings can be large; an effect the other way counts as inactive or inconclusive.

Results for Cc1ccc(C)c(N(C(=O)CCC(=O)Nc2cc(C)on2)C(C(=O)NC2CCCC2)c2ccco2)c1 (stereo not drawn) ?
Rango-impB inh: 0.5%; KAT2A inh: -2.7%; VDR inh: -3.8%; Rango release inh: 16.7%; PLK1 PBD block: 3.77µM*; PI5P4K alpha inh: -28.1

How did O=C(CSc1ncccc1C(=O)O)Nc1ccc2c(c1)OCCO2 do in these assays?
Rango-impB inh: 2.6%; KAT2A inh: -1.8%; VDR inh: -3.2%; Rango release inh: 11.2%; PLK1 PBD block: -7.4%; PI5P4K alpha inh: -52.2*

Results for CCCCN(CCCC)CCNC(=O)c1cn(C)c2ccc(S(=O)(=O)N3CCOCC3)cc2c1=O ?
KAT2A inh: -0.8%; VDR inh: -19.8%

Results for CCOc1ccc(CC(=O)Nc2sc(Cc3ccccc3)cc2C(N)=O)cc1OCC ?
Rango-impB inh: inconclusive; KAT2A inh: -0.6%; VDR inh: inconclusive; Rango release inh: -8.3%; PLK1 PBD block: 16.8µM*

How did CCN(CC)c1ccc(C(=S)N2CCN(c3ccccc3)CC2)cc1 do in these assays?
Rango-impB inh: 11.4%; KAT2A inh: 0.4%; VDR inh: -7.4%; Rango release inh: 1.2%; PLK1 PBD block: 13.4µM*; PI5P4K alpha inh: 7.1

How did CCOc1cc(Br)cc(/C=C2\SC(=Nc3ccccc3)NC2=O)c1O do in these assays?
Rango-impB inh: 9.1%; KAT2A inh: -9.4%; VDR inh: inconclusive; Rango release inh: -2.6%; PLK1 PBD block: inconclusive; PI5P4K alpha inh: -62.4*

What do the screens show for `CCn1c(=O)n(CC)c2cc(N3CCCCC3)c(NC(=O)Nc3ccccc3Cl)cc21`?
KAT2A inh: -13.2%; VDR inh: 9.8%

How did O=C1CCC/C1=C/Nc1cccc(F)c1 do in these assays?
Rango-impB inh: inconclusive; KAT2A inh: -6.3%; VDR inh: inconclusive; Rango release inh: -10.0%; PLK1 PBD block: 18.9µM*; PI5P4K alpha inh: -13.5

What do the screens show for `COc1cccc(-n2c(N)c(-c3nc4ccccc4[nH]3)sc2=S)c1`?
Rango-impB inh: -0.4%; KAT2A inh: -18.5%; VDR inh: 4.3%; Rango release inh: -2.0%; PLK1 PBD block: 26.7µM*; PI5P4K alpha inh: -5.3

How did O=C(O)/C=C/C(=O)NNC(=O)c1ccc(Cl)cc1Cl do in these assays?
Rango-impB inh: 0.6%; KAT2A inh: -3.2%; VDR inh: -2.4%; Rango release inh: 14.2%; PLK1 PBD block: 23.8µM*; PI5P4K alpha inh: -9.4

What do the screens show for `O=C(Nc1cccc(Cl)c1)O/N=C\c1ccncc1`?
Rango-impB inh: inconclusive; KAT2A inh: 4.3%; VDR inh: 4.9%; Rango release inh: 10.2%; PLK1 PBD block: 9.47µM*

What do the screens show for `CCCc1nnc(SCC(=O)N2CCOCC2)n1CCCOC`?
Rango-impB inh: 2.2%; KAT2A inh: -1.2%; VDR inh: -15.3%; Rango release inh: -2.5%; PLK1 PBD block: 16.8µM*; PI5P4K alpha inh: 2.3

Results for CC(=O)Nc1ccc(C(=O)Nc2nc(-c3cccnc3)cs2)cc1 ?
Rango-impB inh: 1.7%; KAT2A inh: -9.3%; VDR inh: inconclusive; Rango release inh: 12.2%; PLK1 PBD block: 13.4µM*; PI5P4K alpha inh: -26.3

How did CC(C)CNC(=O)c1cccc(C(=O)NCC(C)C)c1 do in these assays?
Rango-impB inh: -4.8%; KAT2A inh: -6.4%; VDR inh: -6.8%; Rango release inh: -10.2%; PLK1 PBD block: -5.5%

What do the screens show for `COc1ccc(CNc2ncncc2-c2ccoc2)c(OC)c1`?
KAT2A inh: -9.6%; VDR inh: 50.1µM*

How did Cc1ccc2c(c1)N(C(=O)N1CCC(C(=O)NCCc3ccc(Cl)cc3)CC1)CC(C)O2 (stereo not drawn) do in these assays?
KAT2A inh: -13.5%; VDR inh: 19.0%

Results for CCOC(=O)c1c(NC(=O)/C=C/C(=O)O)sc(C)c1-c1ccc(C(C)(C)C)cc1 ?
Rango-impB inh: 0.7%; KAT2A inh: inconclusive; VDR inh: 20µM*; Rango release inh: 4.7%; PLK1 PBD block: 21.2µM*; PI5P4K alpha inh: -2.7

Results for CCC(C)NC(=O)c1cnn(-c2ccc(Cl)cc2)c1C1CCN(C(=O)OC(C)(C)C)CC1 (stereo not drawn) ?
KAT2A inh: -1.2%; VDR inh: 1.7%

What do the screens show for `CCc1ccc(-c2nc(CS(=O)CC(=O)NCCc3ccc(Cl)cc3)c(C)o2)cc1` (stereo not drawn)?
KAT2A inh: -3.5%; VDR inh: 4.7%

Results for O=C(Nc1cccc(Cl)c1N1CCOCC1)c1ccco1 ?
Rango-impB inh: -1.2%; KAT2A inh: -4.4%; VDR inh: -7.1%; Rango release inh: 1.3%; PLK1 PBD block: 0.1%; PI5P4K alpha inh: -1.0

What do the screens show for `Cc1c2ccccc2nc2c(F)c(NCCO)c(F)c(F)c12`?
Rango-impB inh: inconclusive; KAT2A inh: -17.8%; VDR inh: inconclusive; Rango release inh: inconclusive; PLK1 PBD block: 6.7µM*; PI5P4K alpha inh: inconclusive

What do the screens show for `O=C(NCCS(=O)(=O)N1CCN(c2ccccc2F)CC1)C1CC(=O)N(c2ccccc2)C1` (stereo not drawn)?
Rango-impB inh: -0.4%; KAT2A inh: -4.2%; VDR inh: 6.1%; Rango release inh: 21.6%; PLK1 PBD block: -3.7%; PI5P4K alpha inh: 3.4

What do the screens show for `CCOc1ccc(NC(=O)CCn2c(=O)c3cccn3c3cccnc32)cc1`?
KAT2A inh: 2.9%; VDR inh: 6.0%

Results for O=C(NNc1ccccc1F)c1sccc1Cl ?
VDR inh: -10.9%

How did CCOC(=O)c1c(-c2cccs2)csc1NC(=O)c1ccncc1 do in these assays?
Rango-impB inh: 0.6%; KAT2A inh: 1.7%; VDR inh: 6.1%; Rango release inh: 2.8%; PLK1 PBD block: -5.0%; PI5P4K alpha inh: 2.2

What do the screens show for `CCOC(=O)CN(Cc1cc(OC)cc(N(C)C)c1OC)C(=O)C1CC(CO[Si](C)(C)C(C)(C)C)=CN1C(=O)OC(C)(C)C` (stereo not drawn)?
VDR inh: -10.8%

What do the screens show for `CSc1ccc(C(=S)N2CCN(C)CC2)cc1`?
Rango-impB inh: -0.1%; KAT2A inh: -1.7%; VDR inh: -53.7%; Rango release inh: -1.0%; PLK1 PBD block: 29.9µM*

What do the screens show for `O=C(Nc1nnc(S(=O)(=O)N2CCCCC2)s1)c1ccc(Cl)cc1`?
Rango-impB inh: 0.1%; KAT2A inh: 11.2µM*!; VDR inh: -16.2%; Rango release inh: 9.7%; PLK1 PBD block: -11.0%; PI5P4K alpha inh: -22.2

How did NC(=O)COc1ccccc1 do in these assays?
Rango-impB inh: -0.2%; KAT2A inh: -0.9%; VDR inh: -17.4%; Rango release inh: -18.2%; PLK1 PBD block: -2.6%; PI5P4K alpha inh: -5.5

Screening results as filed in PubChem BioAssay.
